The campaign covered roughly 140,000 compounds. About 1,700 (1.2%) were called active. This is one part of a sample in which actives are shown more often than they occur. Values without a mark were called inactive.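 Rule for the calls: active = viability at or below a set limit, 4 SD under the median of all tested compounds (cut at about 3.7% in these data); inactive = the rest.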

This assay is described as follows: growth suppression of PTEN-null HCT116, primary screen, cell-based, CellTiter-Glo (AID 827).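 Note: PTEN knockout HCT116 line with beta catenin targeted HCT116 as companion control.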 Particulars: 60 h, at 10 µM, stronger effect = lower value.
Usually viability stands for a read-out of living cells in per cent, often relative to untreated cells. Consider `CN(C)c1ccc(/C=C2\CC3C4CC=C5CC(O)CCC5(C)C4CCC3(C)C2=O)cc1` (stereo not given), for which the viability is 2.86% (active).

As for `O=c1[nH]c(=S)n(C2CC2)c(O)c1/C=N/N1CCOCC1`, the viability was 95.3%.

On to `Cc1cccc(-n2c(O)c(/C=N/N3CCOCC3)c(=O)[nH]c2=S)c1`, for which the viability is 108%.

With `CN(C)CC1CCCCC1OC(=O)c1ccc(Cl)c(Cl)c1` (stereo not given), the viability was 82.2%.

As to `CCCCC(=O)N/N=C/c1c(O)n(CC)c(=S)n(CC)c1=O`, the viability is 11.8%.

The record behind these values is PubChem BioAssay AID827 (SRMLSC, 2007).
